Only some compounds are listed: those with a hit (about 11% of all), similar ones and a draw of the others.
HPGD block: blocks human HPGD enzyme activity | P15428 | purified HPGD, NADH fluorescence kinetic, PGE2 substrate | Potency, µM, usual class: inhibitors | 4.3% of 150,000 active | AID 894
Target sequence (P15428 whole entry, looked up): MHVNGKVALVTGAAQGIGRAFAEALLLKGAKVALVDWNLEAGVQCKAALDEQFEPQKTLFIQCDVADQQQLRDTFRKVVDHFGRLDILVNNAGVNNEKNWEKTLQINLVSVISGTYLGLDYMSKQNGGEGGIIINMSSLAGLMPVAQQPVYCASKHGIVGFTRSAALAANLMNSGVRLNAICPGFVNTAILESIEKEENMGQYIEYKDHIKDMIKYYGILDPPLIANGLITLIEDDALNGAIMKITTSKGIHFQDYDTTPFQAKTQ
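20 nM HPGD preincubated 15 min at room temperature with compound in 50 mM Tris-HCl pH 8, 0.01% Tween 20. Started with 1 mM NAD+ and 30 uM prostaglandin E2; NADH fluorescence (360/450 nm) read 5 times over 30-s intervals, last minus first.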
ALDH1A1 inh: inhibitors of human aldehyde dehydrogenase 1A1. P00352. Purified ALDH1A1, NADH fluorescence, propionaldehyde substrate. Potency, µM (titrated, usually from 75.3 µM), actives largely listed as inhibitors. 7.3% of 220,000 active. AID 1030
PNC assembly inh: perinucleolar compartment assembly inhibition. activity change (PNC), negative = inhibition, % at 10 µM. PC3M PTB-GFP, PNC prevalence imaging, 16 h; hits give low values. AID 2417. 3.1% of 140,000 active;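 active means readout at or below -70, meaning at least 70% loss of cells showing the perinucleolar compartment, a nuclear body marking cancer cells; inconclusive means readout between -30 and a set limit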
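PC3M cells stably expressing PTB-GFP, 750–1000 cells/well, treated 16 h at 37 °C with compound (23 nl of library stock), in duplicate. After paraformaldehyde fixation and Hoechst stain, imaged at 20x; PNC prevalence scored by image analysis.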
Each line names hits and unclear results; the compound was inactive in the other large screens. Unless noted, the call rests on the fitted dose curve; in most records, active means well fitted inhibition curve with a large enough effect (not every such curve was filed as active); inconclusive means small, poorly fitted or top-dose-only effect, or another doubt; inactive means no such curve, though single readings can be large or run the other way.

O=C(N/N=C/c1c[nH]c2ccccc12)c1ccn(Cc2ccc(Cl)cc2)n1	none
O=C(NCC12CC3CC(CC(C3)C1)C2)c1nn2cccnc2c1Cl	HPGD block 18µM, ALDH1A1 inh 16µM
Clc1ccc(C2CC(c3cccs3)n3ncnc3N2)c(Cl)c1 (centres undefined)	none (no result: HPGD block, PNC assembly inh)
CC(C)Cc1nnc(NC(=O)Cc2ccccc2[N+](=O)[O-])s1	HPGD block 32µM, ALDH1A1 inh inconclusive, PNC assembly inh inconclusive
CCc1ccc(NS(=O)(=O)c2ccc3[nH]cc(C(=O)N(C)Cc4ccco4)c(=O)c3c2)cc1	PNC assembly inh -114
Cc1ccccc1N1C(=O)CN(Cc2sccc2C)C1=S	none
CC(=O)Nc1cc(C(=O)NCc2ccco2)ccc1Sc1ccc(Cl)cc1	ALDH1A1 inh inconclusive, PNC assembly inh -103
Cc1ccc(CC(=O)NCc2ccc3c(c2)OCO3)cc1	none
CC(=O)Nc1ccc(S(=O)(=O)n2cnc3ccccc32)cc1	none
O=C1CC(NCc2ccc3c(c2)OCO3)C(=O)N1CCc1ccccc1 (centres undefined)	ALDH1A1 inh 14µM
O=C(O)C1CC=CCC1C(=O)NCc1ccc2c(c1)OCO2 (centres undefined)	none
C=CCn1c(N)cc(=O)nc1SC(C)C(=O)Nc1cccc2ccccc12 (centres undefined)	PNC assembly inh inconclusive
Clc1ccccc1-c1ccc(/C=N/n2cnnc2)o1	none
COc1ccc(NC(=S)NCCc2ccc(Cl)cc2)c(OC)c1	ALDH1A1 inh inconclusive
c1ccc(-n2ncc3c(N4CCC5(CC4)OCCO5)ncnc32)cc1	ALDH1A1 inh inconclusive, PNC assembly inh inconclusive
CCOc1ccc(NC(=O)CN2CCN(S(=O)(=O)c3ccc(Cl)cc3)CC2)cc1	none
CN(c1ccc(Cl)cc1)c1cc(=O)n(C)c2ccccc12	HPGD block 7.94µM, PNC assembly inh inconclusive
[O-]/[N+](=C\c1ccncc1)c1ccc(Br)cc1	HPGD block inconclusive, ALDH1A1 inh 1.1µM, PNC assembly inh inconclusive
COc1ccc2c(c1)O[C@H](c1ccc3c(c1)OCO3)[C@@H](OC(=O)N[C@H]1CCCc3ccccc31)C2=O	PNC assembly inh inconclusive
COc1cccc(OC)c1-c1nn2c(-c3cc(-c4ccccc4)n[nH]3)nnc2s1	HPGD block 13µM
COC(=O)c1c(-c2cccs2)csc1NC(=O)c1cccnc1	HPGD block inconclusive, ALDH1A1 inh inconclusive, PNC assembly inh -100
Cc1nn(-c2ccc(C(=O)Nc3nnc(C4CC4)s3)cc2)c(C)c1Cl	PNC assembly inh inconclusive
CCOC(=O)c1nnn(-c2nonc2N)c1CNC(C)C	none
COC(=O)c1c(NC(=O)CSc2nc3ccccc3c(=O)n2-c2ccccc2)sc(C)c1C	none
Fc1ccc(-n2c(-c3ccc4ccccc4n3)n[nH]c2=S)cc1Cl	none (no result: HPGD block, PNC assembly inh)
Cc1ccc(CCN2C(=O)CCC2(C)C(=O)NCc2cccnc2)cc1 (centres undefined)	none
COc1cc(Cl)c(C)cc1NC(=O)CSc1ccccc1	ALDH1A1 inh inconclusive, PNC assembly inh -125
CCOC(=O)c1ccccc1NC(=O)CSc1nnc(COc2ccccc2C)n1C	PNC assembly inh inconclusive
CCOC(=O)NC(NC(=O)OCC)C(=O)c1ccc(F)cc1	none
CCCCCC/C(C)=C1/SC(=S)NC1=O	HPGD block 12.6µM, ALDH1A1 inh inconclusive
COc1ccc(S(=O)(=O)NCC2CCCN(C(=O)c3cccnc3C)C2)cc1 (centres undefined)	none (no result: HPGD block, PNC assembly inh)
COc1ccc(CNC(=O)CCCn2c(SCC#N)nc3cc4c(cc3c2=O)OCO4)cc1	none
O=C1C(=O)N(CCO)C(c2ccccc2)/C1=C(\O)c1ccccc1 (centres undefined)	none
O=C(NCC1CCCO1)C1CCN(C(=O)c2ccc(Br)cc2)CC1 (centres undefined)	none
Cc1nonc1C1CCCN1Cc1cn[nH]c1-c1ccc2c(c1)OCO2 (centres undefined)	ALDH1A1 inh 16µM (no result: HPGD block, PNC assembly inh)
O=C(CCNS(=O)(=O)c1cccc2nsnc12)N1CC(=O)N(CCc2ccccc2)C(=O)C1	none (no result: HPGD block)
NC(=O)C1CCCN(C(=S)NCc2ccc3c(c2)OCO3)C1 (centres undefined)	ALDH1A1 inh 25.1µM (no result: HPGD block, PNC assembly inh)
CCN(CC#CCC(O)(c1ccccc1)C1CCCC1)C(C)C (centres undefined)	none
Cc1ccccc1N1CCN(C2=NC(=O)/C(=C\c3cccs3)S2)CC1	HPGD block 25µM, ALDH1A1 inh 16µM
Cc1csc(SCC(=O)Nc2ccc(Cl)cn2)n1	PNC assembly inh inconclusive
Cc1ccc(C)c(NC(=S)N(CCN(C)C)C(C)c2ccccn2)c1 (centres undefined)	none (no result: HPGD block, PNC assembly inh)
O=C(c1ccccc1)N1CCN(Cc2ccccc2)CC1	ALDH1A1 inh inconclusive, PNC assembly inh -100
CCCCN1c2cc(C)c(O)cc2C(C(=O)OCC)C1C (centres undefined)	none
N#Cc1c(NC(=O)CSc2ncnc3sccc23)oc(-c2ccco2)c1-c1ccco1	HPGD block inconclusive, ALDH1A1 inh 10µM
CC1CCc2c(sc(NC(=O)CSc3nc4c(c(C(F)(F)F)n3)CCc3ccccc3-4)c2C(N)=O)C1 (centres undefined)	PNC assembly inh inconclusive
O=c1c2c([nH]c3ccc(Br)cc13)CCCC2	none
CCN(CCCCN1C(=O)c2ccccc2C1=O)c1ccc2c(c1)C(=O)N(C)C2=O	HPGD block 10µM, ALDH1A1 inh inconclusive
Nc1nnc(SCCN2C(=O)c3ccccc3C2=O)s1	none
COc1cc(C)c(S(=O)(=O)NCc2cccs2)cc1C	none
CC1NC(=S)N(C2CCCCC2)C1=O (centres undefined)	none (no result: HPGD block, PNC assembly inh)
CN1CCc2nc(NC(=O)c3cccc(OC(F)F)c3)sc2C1	none
NS(=O)(=O)c1ccc(S(=O)(=O)N2CCCC2)cc1	PNC assembly inh inconclusive
CCCCn1c(SCC(=O)NC(=O)NCc2ccco2)nc2cc(S(N)(=O)=O)ccc21	none
O=C(Nc1ccc(O)cc1)c1cccc(Oc2ccc([N+](=O)[O-])cc2)c1	none (no result: HPGD block, PNC assembly inh)
O=C(c1cc(F)c(F)cc1Cl)N1CCOCC1	none
CCCCCSc1nc2c(c(=O)[nH]c(=O)n2C)n1C(C)C	ALDH1A1 inh inconclusive, PNC assembly inh -119.3
CC(C)CC(=O)N1CCN(S(=O)(=O)c2ccc3ccccc3c2)CC1	ALDH1A1 inh inconclusive
COCCCNC(=O)C(F)(F)C(F)(F)C(=O)NCCCOC	none
CC(=O)Nc1ccc2c(c1)nc(CCN1CCC(C)CC1)n2C	ALDH1A1 inh inconclusive, PNC assembly inh -101
O=C(O)c1cc([N+](=O)[O-])c(N2CCCC2)c([N+](=O)[O-])c1	none
O=C(CSc1nnc(CNC(=O)c2ccccc2F)o1)NCc1ccccc1	none (no result: HPGD block, PNC assembly inh)
O=C(c1ccc(Cc2nc3ccccc3[nH]2)cc1)N1CCCCC1	HPGD block 16µM (no result: PNC assembly inh)
O=C(CCCc1ccc(-c2ccccc2F)cc1)Nc1ccc(O)cc1	ALDH1A1 inh inconclusive (no result: PNC assembly inh)
Cc1ccc(N2C(=O)[C@@H]3[C@H](C2=O)[C@H]2C=CC=NN2[C@@H]3C(=O)Nc2ccc(Cl)cc2)cc1	HPGD block 35µM, ALDH1A1 inh 7.9µM
Cc1ccc(S(=O)(=O)n2[nH]c(=O)c(CCO)c2C)cc1	none (no result: HPGD block, PNC assembly inh)
O=C(Nc1nccs1)c1cc(S(=O)(=O)N2CCOCC2)ccc1Cl	PNC assembly inh inconclusive
CC(C)C(=O)NS(=O)(=O)c1ccc(N)cc1	ALDH1A1 inh inconclusive, PNC assembly inh inconclusive
O=C(N/N=C/c1cc(Cl)cc([N+](=O)[O-])c1O)NC12CC3CC(CC(C3)C1)C2	ALDH1A1 inh inconclusive
CCc1ccc(CC2S/C(=C(\C#N)C(C)=O)NC2=O)cc1 (centres undefined)	HPGD block inconclusive
O=C(c1nc2ccccc2s1)N1CCN(c2ccccn2)CC1	ALDH1A1 inh inconclusive
COc1ccccc1/C=c1\sc2nc(-c3ccccc3OC)nn2c1=O	none
O=C(c1cccs1)N1CCN(C/C=C/c2ccccc2)CC1	ALDH1A1 inh inconclusive
CN1C(=O)C(Cl)(Cl)C(=O)c2ccccc21	HPGD block 22.4µM, ALDH1A1 inh 0.398µM
